Experimental data from ChEMBL document CHEMBL4296182, “CO-ADD screening of NIH NCI Diversity Set V”.
For part of these data: Results with a measured potency or affinity are listed apart.

How the values were obtained:
Staphylococcus aureus = experiment: Antibacterial activity against Staphylococcus aureus MRSA ATCC 43300 (CO-ADD:GP_020); MIC in CAMBH media using NBS plates, by Resazurin F(560/590); assay type: functional; settings: Concentration 20 uM, ASSAY_TEST Inhibition of Bacterial Growth, detection method Resazurin, Fluorescence (ex560/em590), MEDIA CAMHB, plate type 384well, CORNING #3640, time 18 hr
Acinetobacter baumannii = experiment: Antibacterial activity against Acinetobacter baumannii ATCC 19606 (CO-ADD:GN_034); MIC in CAMBH media using NBS plates, by Resazurin F(560/590); assay type: functional; settings: Concentration 20 uM, ASSAY_TEST Inhibition of Bacterial Growth, detection method Resazurin, Fluorescence (ex560/em590), MEDIA CAMHB, plate type 384well, CORNING #3640, time 18 hr
Escherichia coli = experiment: Antibacterial activity against Escherichia coli ATCC 25922 (CO-ADD:GN_001); MIC in CAMBH media using NBS plates, by Resazurin F(560/590); assay type: functional; settings: Concentration 20 uM, ASSAY_TEST Inhibition of Bacterial Growth, detection method Resazurin, Fluorescence (ex560/em590), MEDIA CAMHB, plate type 384well, CORNING #3640, time 18 hr
Klebsiella pneumoniae = settings: Concentration 20 uM; ASSAY_TEST Inhibition of Bacterial Growth; detection method Absorption (OD600); MEDIA CAMHB; plate type 384well; NBS; CORNING #3640; time 18 hr
Candida albicans = settings: 20 µM
Cryptococcus neoformans = settings: Concentration 20 uM; ASSAY_TEST Inhibition of Fungal Growth; detection method Resazurin; Absorption (OD600-OD570); plate type 384well; NBS; CORNING #3640

| Structure (SMILES) | Inhibition (Staphylococcus aureus) [%] | Inhibition (Acinetobacter baumannii) [%] | Inhibition (Escherichia coli) [%] | Inhibition (Klebsiella pneumoniae) [%] | Inhibition (Candida albicans) [%] | Inhibition (Cryptococcus neoformans) [%] |
| --- | --- | --- | --- | --- | --- | --- |
| CCCCNc1cc(Cl)nc(N)n1 | 19.23 | -9.43 | 4.85 | 9.91 | 0.7 | -8.27 |
| COc1cc2oc3cc(C)oc(=O)c3c2cc1OC | 14.15 | 0.41 | 8.42 | 14.11 | 1.88 | -16.92 |
